# Screens: PubChem, National Center for Advancing Translational Sciences (NCATS)
# a7 integrin act = integrin-mediated muscular dystrophy alleviation activation; alpha7betagal myoblasts, beta-gal FDG fluorescence, 48 h; Potency, µM (doses to about 38.3 µM), for inactives: top-dose activation, usual class: activators; 350,000 compounds, 0.064% hits;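 also: potency is read from the fitted curve at half-maximal effect; 100% = response of the positive control SU9516; nearly all actives have a fitted effect of over 60% in size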
#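 alpha7betagal+/- myoblasts (passage 13, 250/well) treated 48 h at 37C with compounds at 1:260 dilution of DMSO stock. Lysed, then beta-galactosidase activity read as FDG fluorescence (ex 480/em 540) after 30 min, with pre-read for autofluorescence.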
# S2 tox = cell viability loss in ATXN counter-screen; S2 cells (HEK-293 line with an ATXN2-luciferase reporter) viability, CellTiter-Fluor protease fluorescence, 24 h; Potency, µM (top dose mostly 56.7 µM), actives largely listed as cytotoxic; 400,000 compounds, 0.49% hits; AID 651635; also: potency is read from the fitted curve at half-maximal effect; nearly all actives have a fitted effect of over 40% in size
# ATXN2 expr inh = ATXN2 expression inhibition; Potency, µM (doses to about 57 µM), for inactives: at the highest dose activity change, negative = inhibition, most hits filed as inhibitors; AID 1745845; HEK-293 ATXN2-luciferase reporter, luminescence, 24 h; 360,000 compounds, 0.72% hits; also: potency is read from the fitted curve at half-maximal effect; % is scaled to controls: 0 for no effect and ±100 for the full control effect; nearly all actives have a fitted effect of over 55% in size
#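 ATXN2-luciferase reporter cells (luciferase flanked by upstream and downstream ATXN2 gene portions) were treated 24 h at 37 °C with compounds at up to 57 uM. SteadyGlo luminescence gave expression; GF-AFC fluorescence gave viability.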
# D3 ag = activates the human D3 dopamine receptor; P35462; D3R DiscoveRx beta-arrestin cells, luminescence, 90 min; max activation, %; 410,000 compounds, 0.58% hits; in the data active = max activation above about 30%; also: 0% is about no effect
# Target sequence (P35462 whole entry, looked up): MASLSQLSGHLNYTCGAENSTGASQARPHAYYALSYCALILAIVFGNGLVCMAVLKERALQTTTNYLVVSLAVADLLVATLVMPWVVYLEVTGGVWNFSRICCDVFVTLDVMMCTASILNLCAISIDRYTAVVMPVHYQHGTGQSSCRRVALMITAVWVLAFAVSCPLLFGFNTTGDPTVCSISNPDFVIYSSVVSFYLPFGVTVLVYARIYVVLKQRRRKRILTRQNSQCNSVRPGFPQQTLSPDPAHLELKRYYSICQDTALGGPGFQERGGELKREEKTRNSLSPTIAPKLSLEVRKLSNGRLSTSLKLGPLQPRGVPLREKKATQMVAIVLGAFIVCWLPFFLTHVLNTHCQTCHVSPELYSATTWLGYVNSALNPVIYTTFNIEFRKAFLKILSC
#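 Agonist mode: compounds and dopamine controls were applied to plated cells for 90 min at 37 degrees C after an overnight attachment at 1500 cells/well. Luminescent read-out followed 30 - 60 minutes at room temperature with DiscoveRx detection reagent.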
# IL1B secr inh = inhibitors of inflammasome signaling (IL-1 beta secretion); THP-1 LPS/ATP IL-1B secretion, AlphaLISA, 16 h; stronger effect = lower value; activity change, % at 57.5 µM; 360,000 compounds, 4.7% hits; in the data active = activity change below about -50%; inconclusive = mostly about -30% to -49%; also: % is scaled to controls: 0 for no effect and ±100 for the full control effect
#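 THP-1 cells pretreated 1 hr with compounds (up to 57.5 uM final), then stimulated with LPS (250 ng/mL final) plus ATP (1.25 mM final); secreted IL-1B measured by AlphaLISA after 16 hr, decreased signal indicating inhibition.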
# DRD3 antagonist = D3 dopamine receptor (human) antagonism; D3R cells, DiscoveRx beta-arrestin luminescence, antagonist mode; stronger effect = lower value; max response, negative = inhibition, %; 360,000 compounds, 2.5% hits; AID 652054; in the data active = max response below about -50%; inconclusive = no clear call, values can overlap the other calls; also: % is scaled to controls: 0 for no effect and ±100 for the full control effect
#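 Cells expressing the human receptor were seeded at 1500 cells/well, incubated overnight at 37 degrees C in 5% CO2, then exposed to library compounds with dopamine controls for 90 minutes at 37 degrees C before luminescent detection.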
# Numbers without * were called inactive; i = inactive; u = inconclusive; x = no result shown. A selection: hits, their analogues and other compounds. The true share with any hit is near 7%. Unless noted, calls follow the shape of the dose curve; as a rule, active = well fitted curve in the direction sought with a large enough effect; inconclusive = small, poorly fitted or top-dose-only effect, or another doubt; inactive = no such curve, though single readings can be large; an effect the other way counts as inactive or inconclusive.
SMILES,a7 integrin act,S2 tox,ATXN2 expr inh,D3 ag,IL1B secr inh,DRD3 antagonist
CCN1C(=O)[C@H]2[C@@H](c3ccc(C)cc3)N3C(=O)N(c4ccc(OC)cc4)C(=O)[C@@]3(CC)[C@H]2C1=O,0%,i,48%,46*,8,0
CCSc1nnc(NC(=O)c2ccc(C)o2)s1,19%,i,3%,1,-7,19
NC(=O)c1sc2nc(-c3cccnc3)ccc2c1N,u,i,42%,10,-67*,7
COc1cccc(C(=O)NCCS(=O)(=O)NC2CCCC2)c1,0%,i,-15%,-9,11,-74*
CCSc1ccccc1C(=O)N1CCN(Cc2ccc3c(c2)OCO3)CC1,16%,i,-18%,-10,u,-10
O=C(CSc1nc2c(sc3ccccc32)c(=O)n1CCCN1CCCC1)NCC1CCCO1 (stereo not given),-45%,x,x,0,-12,-57*
C#CCOc1coc(COC(=O)c2ccccc2)cc1=O,u,i,34%,9,9,17
C=C(C)CSc1nnc(-c2cc(OC)c(OC)c(OC)c2)n1N,8%,i,-4%,-4,-21,22
COc1cc(CN2CCC(C(=O)NC(c3ccc(-c4ccccc4)cc3)c3cnccn3)CC2)cc(OC)c1 (stereo not given),x,u,u,-10,-53*,-54*
OC1(c2ccccc2)CCN(Cc2ccccc2)C2CCCCC21 (stereo not given),-1%,i,-30%,12,-51*,-85*
O=C1OCCC1Sc1nnc(-c2ccccc2)o1 (stereo not given),-2%,i,-20%,0,-3,-3
CC(C)(CC(=O)O)CC(=O)N1CCCN(c2nccc(C(F)(F)F)n2)CC1,4µM*,i,-8%,0,0,-11
Cc1csc(NC(=O)c2sc3nc4c(c(C(F)(F)F)c3c2N)CCC4)n1,x,x,0.097µM*,x,x,x
O=C(C#Cc1ccccc1)c1ccccc1,-66%,u,x,-9,-108*,-65*
Cc1ccc(Nc2c3c(nc4ccccc24)CCC3)cc1F,x,28µM*,0%,-6,x,x
C(=N\Nc1ccccn1)/c1ccc2c(c1)OCCO2,12%,i,11%,-2,-69*,-24
Clc1ccc(CNC2CCN(Cc3ccccc3)CC2)cc1,u,i,-22%,-21,-24,-17
O=C(NCc1ccco1)C1CCN(S(=O)(=O)N2CCC3(CC2)OCCO3)CC1,-2%,i,0%,12,12,-21
CCOc1ccccc1NC(=O)/C(C#N)=C/c1c(C)nn(-c2ccc(F)cc2)c1Cl,16%,i,-12%,4,-10,26
Cc1nnc(N2CCCC(C(=O)Nc3cccc(C(F)(F)F)c3)C2)c2nn(-c3ccccc3)c(C)c12 (stereo not given),x,16µM*,-20%,10,x,x
N#Cc1cc2[nH]c3ccccc3c2[n+](-c2ccc([N+](=O)[O-])cc2)c1N,-30%,u,u,6,-97*,6
COc1ccc(Nc2nc(Nc3ccc(OC)cc3)nc(-n3[nH]c(=O)c(C)c3C)n2)cc1,1%,i,-22%,-16,0,-59*
Brc1ccc(OCCCCN2CCCCC2)cc1,-58%,i,x,-7,-8,-55*
Cc1cc(OCC(=O)NCCc2c[nH]c3ccccc23)c2c(C)c(C)c(=O)oc2c1,7%,i,1%,0,10,-18
COc1ccc(CCNC(=O)c2cccc(NC3=NC4CS(=O)(=O)CC4S3)c2)c(OC)c1 (stereo not given),14%,i,2%,-4,-16,-8
Cc1cc(C)nc(Nc2nc(C(N)c3ccccc3)cs2)n1 (stereo not given),x,i,-19%,0,u,15
OCC1(CCc2ccccc2)CCCN(CCCc2ccccc2)C1 (stereo not given),-26%,i,-16%,-22,-73*,-70*
COc1cccc(OCC(O)CN(CCO)Cc2ccccc2)c1 (stereo not given),-4%,i,0%,-8,22,39
